Bioassay records (PubChem)
Shn3 inh set2 – Schnurri-3 reporter inhibition in Clone20 osteoblasts. Clone20 osteoblast Shn3 3'UTR firefly luciferase, 24 h. inhibition, % at 12.5 µM. 360,000 compounds, 0.52% hits. AID 588674;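 active means mean inhibition of at least 75% with every replicate also reaching 75%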;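 further: 0% = median of neutral control wells and 100% = pilot-screen positive control compound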
Mdm2 MdmX PPI – disrupts the human Mdm2-MdmX interaction; inhibition, % at 8 µM; AID 485346; O15151+Q00987; SaOS-2 split-luciferase Mdm2/MdmX complementation, luminescence; 330,000 compounds, 3% hits;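 active means inhibition of at least 50% at 8 µM in the primary screen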
Target sequence (O15151 whole entry, looked up): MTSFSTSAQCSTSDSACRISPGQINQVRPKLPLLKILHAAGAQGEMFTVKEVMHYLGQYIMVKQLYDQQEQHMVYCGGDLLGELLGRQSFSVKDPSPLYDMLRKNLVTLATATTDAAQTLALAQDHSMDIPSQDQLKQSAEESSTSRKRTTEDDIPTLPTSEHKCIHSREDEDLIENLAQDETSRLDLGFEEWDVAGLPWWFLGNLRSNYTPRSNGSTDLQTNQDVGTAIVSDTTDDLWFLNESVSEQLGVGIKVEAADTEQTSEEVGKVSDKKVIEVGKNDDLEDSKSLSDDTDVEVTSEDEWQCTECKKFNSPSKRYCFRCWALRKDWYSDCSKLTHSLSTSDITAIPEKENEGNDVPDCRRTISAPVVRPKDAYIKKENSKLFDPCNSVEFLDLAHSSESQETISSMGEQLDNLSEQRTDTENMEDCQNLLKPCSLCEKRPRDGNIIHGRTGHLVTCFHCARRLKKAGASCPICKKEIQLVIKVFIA
Target sequence (Q00987 whole entry, looked up): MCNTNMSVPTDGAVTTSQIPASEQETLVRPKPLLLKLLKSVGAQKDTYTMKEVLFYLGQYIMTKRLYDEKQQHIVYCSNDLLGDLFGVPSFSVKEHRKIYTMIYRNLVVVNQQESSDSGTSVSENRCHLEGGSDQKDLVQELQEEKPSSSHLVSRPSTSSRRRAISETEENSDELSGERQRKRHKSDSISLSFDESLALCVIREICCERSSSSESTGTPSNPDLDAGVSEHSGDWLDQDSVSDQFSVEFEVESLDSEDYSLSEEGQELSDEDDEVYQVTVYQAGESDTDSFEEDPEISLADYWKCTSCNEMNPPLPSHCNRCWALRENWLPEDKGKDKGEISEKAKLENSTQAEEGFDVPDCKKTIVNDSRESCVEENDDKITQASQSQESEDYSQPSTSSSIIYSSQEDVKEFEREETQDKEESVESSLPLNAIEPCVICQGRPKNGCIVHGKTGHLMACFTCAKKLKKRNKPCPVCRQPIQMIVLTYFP
Gli-Sufu antag – Gli-Sufu pathway antagonism; Sufu-KO-LIGHT fibroblasts, Gli luciferase reporter luminescence; inhibition, % at 5 µM; 340,000 compounds, 0.74% hits;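 active means inhibition above about 55%, limit read from the data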;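 further: 0% = DMSO-treated cells and 100% = wells with medium but no cells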
697 NFkB inh – lowers PMA/ionomycin-induced NF-kB signal in 697 B cells | 697 B-cell NF-kB luciferase reporter, 16 h | inhibition, % at 4 µM | 330,000 compounds, 0.33% hits | AID 435022; in the data active means inhibition above about 35%
Jurkat NFkB inh – lowers PMA/ionomycin-induced NF-kB signal in Jurkat cells; PMA/ionomycin-induced NF-kB luciferase reporter, luminescence; inhibition, % at 4 µM; 330,000 compounds, 0.53% hits; AID 435003; in the data active means inhibition above about 50%
Gli antag conf – confirmation of Gli-SUFU pathway antagonists | shares compounds with Gli-Sufu antag | inhibition, % at 5 µM | 2,500 compounds, 40% hits | Sufu-KO-LIGHT cells, Gli luciferase reporter, luminescence | AID 602428;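 active means mean inhibition at 5 µM reaching about 45%, limit read from the data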;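 further: plate controls were DMSO-treated cells for no effect and wells lacking cells for full effect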
Gli cytotox – counter-screen for Gli-SUFU antagonists: cytotoxicity; Sufu-KO-LIGHT cells cytotoxicity, ATP luminescence; shares compounds with Gli-Sufu antag; cytotoxicity, % at 5 µM; 2,500 compounds, 32% hits;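 active means mean cytotoxicity at 5 µM above about 25%, limit read from the data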;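 further: cells exposed to compound overnight for roughly 16 to 18 hours; plate controls were DMSO wells with cells for no effect and medium without cells for full effect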
Wnt3a cs – Wnt3a reporter inhibition counter-screen. inhibition, % at 6.25 µM. 2,500 compounds, 20% hits. shares compounds with Gli-Sufu antag. Wnt-LIGHT cells, Wnt3a-driven luciferase reporter, luminescence;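 active means mean inhibition above about 25%, limit read from the data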
Starred values were filed as active, the others as inactive. Only some compounds are listed: those with a hit (about 3.8% of all), similar ones and a draw of the others.

How did OCC1C2c3ccccc3C(c3ccccc32)C1CO (stereo not given) do in these assays?
Shn3 inh set2: 23.5; Mdm2 MdmX PPI: -11.4; Gli-Sufu antag: -0.8; 697 NFkB inh: -47.4; Jurkat NFkB inh: -21.3

How did Cc1nc2ccc(NC(=O)c3cc(S(=O)(=O)N(C)c4ccccc4)ccc3Cl)cc2s1 do in these assays?
Shn3 inh set2: 72.4; Gli-Sufu antag: 75.3*; Gli antag conf: 73.2*; Gli cytotox: 25.6*; Wnt3a cs: 52.6*

Results for COc1cc(NC(=O)C2=CC(c3cccs3)=NS(=O)(=O)N2C)cc(OC)c1OC ?
Shn3 inh set2: 24.0; Mdm2 MdmX PPI: 18.9; Gli-Sufu antag: -3.6; 697 NFkB inh: -0.6; Jurkat NFkB inh: 0.6

How did Nc1ccc(N=Nc2ccc(O)cc2)c(N)n1 do in these assays?
Shn3 inh set2: -17.4; Gli-Sufu antag: 60.3*; Gli antag conf: 39.3; Gli cytotox: 25.8*; Wnt3a cs: -205.6

How did O=C(NC(=S)Nc1ccccc1Cl)c1cnn2c(C(F)(F)F)cc(C(F)(F)F)nc12 do in these assays?
Mdm2 MdmX PPI: 10.9; Gli-Sufu antag: 55.6*; 697 NFkB inh: -27.9; Jurkat NFkB inh: 16.7; Gli antag conf: 27.0; Gli cytotox: 11.3; Wnt3a cs: -14.5

What do the screens show for `CC(C)Sc1nc2c(cnn2-c2ccc(Cl)cc2)c(=O)[nH]1`?
Shn3 inh set2: 4.0; Mdm2 MdmX PPI: 2.6; Gli-Sufu antag: 12.6; 697 NFkB inh: -5.3; Jurkat NFkB inh: -8.6

Results for CCC(C)(C)n1nnnc1C(c1cc2ccc(OC)cc2[nH]c1=O)N1CCc2ccccc21 (stereo not given) ?
Shn3 inh set2: 12.7; Mdm2 MdmX PPI: 8.2; Gli-Sufu antag: 55.7*; 697 NFkB inh: -30.5; Jurkat NFkB inh: -20.8; Gli antag conf: 27.4; Gli cytotox: 10.7; Wnt3a cs: -3.1

How did CC1CN(c2ccc([N+](=O)[O-])c(NCCOc3ccccc3)c2)CC(C)N1 (stereo not given) do in these assays?
Shn3 inh set2: -3.2; Mdm2 MdmX PPI: 25.0; Gli-Sufu antag: 22.1; 697 NFkB inh: -15.6; Jurkat NFkB inh: -4.3

Results for CCCC(=O)N1CCN(S(=O)(=O)c2cc(Cl)ccc2OC)CC1 ?
Shn3 inh set2: -18.0; Mdm2 MdmX PPI: 28.3; Gli-Sufu antag: 55.1*; 697 NFkB inh: -0.2; Jurkat NFkB inh: -1.1; Gli antag conf: 5.0; Gli cytotox: 10.8; Wnt3a cs: -3.2

Results for COc1ccc(-n2c(-c3ccc(Br)cc3)c[n+]3c2CCCCC3)cc1 ?
Shn3 inh set2: 89.1*; Mdm2 MdmX PPI: 19.8; Gli-Sufu antag: 87.6*; 697 NFkB inh: -35.9; Jurkat NFkB inh: 25.8; Gli antag conf: 86.4*; Gli cytotox: 41.4*; Wnt3a cs: 23.4

How did CCOC(=O)N1CCC(NC(=O)C2CCCN(Cc3nc(-c4cccc(Cl)c4)oc3C)C2)CC1 (stereo not given) do in these assays?
Shn3 inh set2: 83.7; Mdm2 MdmX PPI: 32.2; Gli-Sufu antag: 54.0; 697 NFkB inh: -8.4; Jurkat NFkB inh: 17.9; Gli antag conf: 59.7*; Gli cytotox: 34.1*; Wnt3a cs: -8.8

Results for CCCCCCN1Cc2ccccc2C1 ?
Shn3 inh set2: -5.7; Mdm2 MdmX PPI: -11.0; Gli-Sufu antag: -3.3; 697 NFkB inh: -1.2; Jurkat NFkB inh: -5.7

What do the screens show for `O=C(N/N=C/c1ccccc1)c1ccc(CN2C(=O)c3cccc4cccc2c34)cc1`?
Shn3 inh set2: 16.3; Mdm2 MdmX PPI: 7.6; Gli-Sufu antag: 2.4; 697 NFkB inh: -3.6; Jurkat NFkB inh: -3.7

What do the screens show for `CCc1ccc2c(CN3CCN(S(=O)(=O)c4ccccc4F)CC3)cc(=O)oc2c1`?
Shn3 inh set2: 9.6; Mdm2 MdmX PPI: 17.7; Gli-Sufu antag: 56.1*; 697 NFkB inh: 13.6; Jurkat NFkB inh: 1.5; Gli antag conf: 14.4; Gli cytotox: -0.4; Wnt3a cs: -14.6

Results for COc1cccc(OC)c1C(=O)NCc1ccco1 ?
Shn3 inh set2: -34.3

What do the screens show for `Cc1cc(C(=O)CSc2nc(N)cc(=O)[nH]2)c(C)n1-c1ccc(OC(F)F)cc1`?
Shn3 inh set2: 78.4; Mdm2 MdmX PPI: 16.9; Gli-Sufu antag: 68.0*; 697 NFkB inh: 20.3; Jurkat NFkB inh: 39.5; Gli antag conf: 64.7*; Gli cytotox: 38.2*; Wnt3a cs: 21.5

How did O=S(=O)(c1cc(Br)ccc1Br)N1CCCCCC1 do in these assays?
Shn3 inh set2: 6.0; Mdm2 MdmX PPI: 26.7; Gli-Sufu antag: 56.4*; 697 NFkB inh: 7.0; Jurkat NFkB inh: 4.4; Gli antag conf: 14.3; Gli cytotox: 11.9; Wnt3a cs: 9.0

What do the screens show for `CCc1ccc(CNC(=O)CCCC(=O)n2nc(C)c3ccccc32)cc1`?
Shn3 inh set2: -10.9; Mdm2 MdmX PPI: 14.8; Gli-Sufu antag: 56.9*; 697 NFkB inh: -18.5; Jurkat NFkB inh: -1.6; Gli antag conf: 17.3; Gli cytotox: 22.9; Wnt3a cs: 3.7

How did CC(C)(C)n1ncc2c(=O)n(Cc3cccc(Cn4cnc5c(cnn5C(C)(C)C)c4=O)c3F)cnc21 do in these assays?
Shn3 inh set2: 89.4*; Mdm2 MdmX PPI: 36.3; Gli-Sufu antag: 77.0*; 697 NFkB inh: -0.6; Jurkat NFkB inh: -2.4; Gli antag conf: 78.1*; Gli cytotox: 37.7*; Wnt3a cs: 17.8

What do the screens show for `O=C(OCCc1cc2ccccc2c(=O)o1)c1ccc(C(F)(F)F)cc1`?
Shn3 inh set2: 21.9; Mdm2 MdmX PPI: 22.0; Gli-Sufu antag: -10.4; 697 NFkB inh: 5.9; Jurkat NFkB inh: 0.0

Results for O=C1/C(=C/c2ccc(O)cc2)SC(=S)N1Cc1cccnc1 ?
Shn3 inh set2: 3.3; Mdm2 MdmX PPI: 16.8; Gli-Sufu antag: 1.7; 697 NFkB inh: -2.3; Jurkat NFkB inh: 9.4

How did CC1(C)CC(=O)C=C(c2ccc(COC(=O)Cc3ccccc3)cc2)C1=O do in these assays?
Shn3 inh set2: -19.0

How did CC1CCCCC1NC(=O)CN1CCN(S(=O)(=O)c2ccc(Br)s2)CC1 (stereo not given) do in these assays?
Shn3 inh set2: 3.1; Mdm2 MdmX PPI: 1.1; Gli-Sufu antag: 2.9; 697 NFkB inh: 18.3; Jurkat NFkB inh: -2.7

How did Cc1ccsc1C(=O)N1CC(=O)Nc2ccccc21 do in these assays?
Shn3 inh set2: 3.1; Mdm2 MdmX PPI: 18.2; Gli-Sufu antag: -5.7; 697 NFkB inh: -5.2; Jurkat NFkB inh: -7.9

How did CCOc1ccc(-n2c(-c3ccc(Cl)cc3)c[n+]3c2SCC3)cc1 do in these assays?
Shn3 inh set2: 68.3; Mdm2 MdmX PPI: 3.2; Gli-Sufu antag: 77.9*; 697 NFkB inh: -14.4; Jurkat NFkB inh: 23.7; Gli antag conf: 74.4*; Gli cytotox: 30.1*; Wnt3a cs: 3.7
